Measured values reported in PubChem BioAssay (NCI).
Compounds without any hit were thinned out: in the full panel of roughly 83,000, 20% have a hit.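 Values shown are percent growth following 48 h exposure of cells in 96-well plates to a single concentration of compound; below 10 was considered active.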 Activity calls are given as the source filed them.

Assays:
Experiment in all cases: NCI-60 one-dose screen, 48 h (100 = growth as untreated, 0 = no growth, -100 = all killed)
Settings in all cases: 10 µM unless noted
NCI-H23 lung = test system: NCI-H23 lung
NCI-H226 lung = test system: NCI-H226 lung
HOP-62 NSCLC = test system: HOP-62 NSCLC
NCI-H460 lung = test system: NCI-H460 lung
HOP-92 NSCLC = test system: HOP-92 NSCLC
NCI-H522 lung = test system: NCI-H522 lung
A549/ATCC NSCLC = test system: A549/ATCC NSCLC
786-0 renal = test system: 786-0 renal
COLO 205 colon = test system: COLO 205 colon
DU-145 prostate = test system: DU-145 prostate
K-562 leukemia = test system: K-562 leukemia
MALME-3M melanoma = test system: MALME-3M melanoma
MDA-MB-231 breast = test system: MDA-MB-231 breast
RXF 393 renal = test system: RXF 393 renal
SF-268 CNS = test system: SF-268 CNS
SF-295 CNS = test system: SF-295 CNS
SF-539 CNS = test system: SF-539 CNS
UACC-257 melanoma = test system: UACC-257 melanoma
M14 melanoma = test system: M14 melanoma
NCI-H322M lung = test system: NCI-H322M lung

Measured: growth

O=C(c1cccc(N2CCOCC2)n1)c1c[nH]c2ccccc12
inactive: NCI-H23 lung 92.7% | NCI-H226 lung 82.8% | HOP-62 NSCLC 87.6% | NCI-H460 lung 86.7% | HOP-92 NSCLC 92.8% | NCI-H522 lung 88.3% | A549/ATCC NSCLC 95.3% | 786-0 renal 98.7% | COLO 205 colon 107% | DU-145 prostate 99.8% | K-562 leukemia 103% | MALME-3M melanoma 95.1% | MDA-MB-231 breast 80.2% | RXF 393 renal 99% | SF-268 CNS 94.1% | SF-295 CNS 100% | SF-539 CNS 88.9% | UACC-257 melanoma 87.7% | M14 melanoma 94.8%

c1ccc(-c2c(-c3ccccc3)[n+](Cc3ccc4ccccc4c3)cn2Cc2ccc3ccccc3c2)cc1
active: NCI-H23 lung -74.9% | NCI-H226 lung -75.8% | HOP-62 NSCLC -86.1% | NCI-H460 lung -78.6% | HOP-92 NSCLC -83.9% | NCI-H522 lung -85.8% | A549/ATCC NSCLC -81.8% | 786-0 renal -92.2% | COLO 205 colon -86.4% | DU-145 prostate -96.1% | K-562 leukemia -63.1% | MALME-3M melanoma -82.2% | MDA-MB-231 breast -79.4% | RXF 393 renal -96.2% | SF-268 CNS -89.1% | SF-295 CNS -97.9% | SF-539 CNS -88.3% | UACC-257 melanoma -84% | M14 melanoma -85.8%

CC(=O)c1c(Nc2cccc(F)c2)[nH]c2c(Cl)cc(Cl)c(Cl)c2c1=O
inactive: 786-0 renal 12.2% | DU-145 prostate 25.2% | SF-268 CNS 19.2%
active: NCI-H23 lung 3.83% | NCI-H226 lung -4.3% | NCI-H322M lung 9.02% | HOP-62 NSCLC -10.1% | HOP-92 NSCLC -14.2% | NCI-H522 lung -8.41% | A549/ATCC NSCLC 4.98% | K-562 leukemia 7.81% | MALME-3M melanoma -18.6% | MDA-MB-231 breast -3.57% | RXF 393 renal 4.14% | SF-295 CNS -28.4% | SF-539 CNS 4.02% | UACC-257 melanoma -14.2% | M14 melanoma 6.55%

CC12OC(CC(O)C1O)n1c3ccccc3c3c4c(c5c6ccccc6n2c5c31)C(=O)N(CCN1CCCC1)C4=O (centres undefined)
inactive: NCI-H23 lung 14.3% | HOP-92 NSCLC 34.1% | 786-0 renal 14.5% | COLO 205 colon 14.4% | MALME-3M melanoma 13.2% | MDA-MB-231 breast 56.9% | RXF 393 renal 21.1% | SF-268 CNS 29% | SF-539 CNS 22.8% | UACC-257 melanoma 24.5% | M14 melanoma 19%
active: NCI-H226 lung 2.49% | HOP-62 NSCLC 2.4% | NCI-H460 lung -17.3% | NCI-H522 lung -0.973% | A549/ATCC NSCLC 1.98% | DU-145 prostate 3.68% | K-562 leukemia 4.59% | SF-295 CNS 2.23%

CCn1cc(C(=O)O)c(=O)c2cc(F)c(N3CCN(CC(=O)Nc4ccccc4)C(C)C3)c(F)c21 (centres undefined)
inactive: NCI-H23 lung 91.3% | NCI-H226 lung 100% | HOP-62 NSCLC 101% | NCI-H460 lung 99.2% | HOP-92 NSCLC 97% | NCI-H522 lung 92.5% | A549/ATCC NSCLC 97.9% | 786-0 renal 92.5% | DU-145 prostate 104% | K-562 leukemia 87.1% | MALME-3M melanoma 97.9% | MDA-MB-231 breast 87.1% | RXF 393 renal 101% | SF-268 CNS 93.7% | SF-295 CNS 95.3% | SF-539 CNS 99.1% | UACC-257 melanoma 102% | M14 melanoma 105%

Clc1ccc(Nc2ncc(Cc3cccc(Cl)c3Cl)s2)cc1
inactive: NCI-H23 lung 88.7% | NCI-H226 lung 102% | HOP-62 NSCLC 108% | NCI-H460 lung 97.6% | HOP-92 NSCLC 89% | NCI-H522 lung 80.2% | A549/ATCC NSCLC 86.7% | 786-0 renal 95.2% | DU-145 prostate 102% | K-562 leukemia 86.8% | MALME-3M melanoma 96.7% | MDA-MB-231 breast 99.6% | RXF 393 renal 93.3% | SF-268 CNS 98.3% | SF-295 CNS 100% | SF-539 CNS 94.7% | UACC-257 melanoma 96.6% | M14 melanoma 103%

O=C1/C(=C/c2ccccn2)SC(=S)N1N1CCOCC1
inactive: NCI-H23 lung 96.7% | NCI-H226 lung 95.1% | HOP-62 NSCLC 96.6% | HOP-92 NSCLC 84.8% | NCI-H522 lung 86.8% | A549/ATCC NSCLC 103% | 786-0 renal 103% | COLO 205 colon 103% | DU-145 prostate 104% | K-562 leukemia 103% | MALME-3M melanoma 92.2% | MDA-MB-231 breast 92% | RXF 393 renal 92.5% | SF-268 CNS 99% | SF-295 CNS 95.8% | SF-539 CNS 105% | UACC-257 melanoma 91.8% | M14 melanoma 100%

CCn1cc(C(=O)N/N=C/c2ccccc2)c(=O)c2cc(F)c(N3CCNC(C)C3)c(F)c21 (centres undefined)
active: NCI-H460 lung -73% | NCI-H522 lung -75.3% | A549/ATCC NSCLC -83.9% | 786-0 renal -67.4% | COLO 205 colon -74.4% | DU-145 prostate -87.9% | K-562 leukemia -39.4% | MALME-3M melanoma -78% | MDA-MB-231 breast -70.4% | RXF 393 renal -61.3% | SF-295 CNS 8.87% | SF-539 CNS -86.9% | M14 melanoma -49.7%
inactive: NCI-H23 lung 68.5% | NCI-H226 lung 87.4% | HOP-62 NSCLC 68.6% | HOP-92 NSCLC 55.8% | SF-268 CNS 38.9% | UACC-257 melanoma 39.6%

COc1cc(/C=C/C(=O)c2cc(OC)c(OC)c(OC)c2)ccc1Oc1nc2c(c(=O)n(C)c(=O)n2C)n1C
active: NCI-H23 lung -51.1% | NCI-H226 lung -35.4% | HOP-62 NSCLC -40.8% | NCI-H460 lung -5.25% | HOP-92 NSCLC 3.39% | NCI-H522 lung -68.7% | A549/ATCC NSCLC -13.2% | 786-0 renal -87.4% | COLO 205 colon -77% | DU-145 prostate 7.64% | MALME-3M melanoma -26.8% | MDA-MB-231 breast 9.39% | RXF 393 renal -89.4% | SF-295 CNS -10.1% | SF-539 CNS -24.9% | M14 melanoma -28.5%
inactive: K-562 leukemia 10.2% | SF-268 CNS 11.9% | UACC-257 melanoma 40.8%

CS(=O)/C(C#N)=C\C=C\c1cccc(Cl)c1 (centres undefined)
inactive: NCI-H322M lung 24.1% | HOP-62 NSCLC 17.1% | A549/ATCC NSCLC 20% | 786-0 renal 19.2% | DU-145 prostate 23.1% | K-562 leukemia 10.3% | MALME-3M melanoma 34.7% | MDA-MB-231 breast 40.6% | RXF 393 renal 49.5% | SF-268 CNS 17.2% | SF-295 CNS 32.5% | SF-539 CNS 17.7% | UACC-257 melanoma 31.9%
active: NCI-H23 lung -7.77% | NCI-H460 lung 3.71% | HOP-92 NSCLC -5.77% | NCI-H522 lung -9.88% | COLO 205 colon -22% | M14 melanoma -3.44%

C#Cc1cccc(Nc2ncnc3cc(NC(=O)CCl)ccc23)c1
active: NCI-H23 lung -63.5% | NCI-H322M lung -16.4% | HOP-62 NSCLC -70.3% | NCI-H460 lung -58.7% | HOP-92 NSCLC -75.3% | NCI-H522 lung -66% | A549/ATCC NSCLC -23.7% | 786-0 renal -79.3% | COLO 205 colon -70.4% | DU-145 prostate -96.8% | K-562 leukemia -15.6% | MALME-3M melanoma -74.3% | MDA-MB-231 breast -70.3% | RXF 393 renal -86.2% | SF-268 CNS -59.7% | SF-295 CNS -82.5% | SF-539 CNS -90.9% | UACC-257 melanoma -7% | M14 melanoma -87.4%

O=[N+]([O-])c1c(O)c(Cl)cc(Cl)c1Cl
inactive: NCI-H23 lung 98.7% | NCI-H322M lung 101% | HOP-62 NSCLC 97.9% | NCI-H460 lung 107% | HOP-92 NSCLC 83.3% | NCI-H522 lung 94.7% | A549/ATCC NSCLC 93.1% | 786-0 renal 99.6% | COLO 205 colon 116% | DU-145 prostate 113% | K-562 leukemia 103% | MALME-3M melanoma 96.5% | MDA-MB-231 breast 103% | RXF 393 renal 104% | SF-268 CNS 102% | SF-295 CNS 97.9% | SF-539 CNS 109% | UACC-257 melanoma 108% | M14 melanoma 98.1%
